The campaign covered roughly 340,000 compounds. About 6,400 (1.9%) were called active. Inconclusive results (about 4%) are left out. The list comes from a sample in which actives are over-represented; it also holds similar structures and randomly drawn compounds. Unmarked numbers belong to inactive results. Calls follow the shape of the dose curve; as a rule, active = well fitted falling curve with a large enough effect; inconclusive = small, poorly fitted or top-dose-only effect; inactive = no such curve, though single readings can be large or run the other way.
Potency is read from the fitted curve at half-maximal effect.

For this experiment, the target named is ATP-dependent Clp protease proteolytic subunit (Bacillus subtilis (strain 168)) (UniProt P80244). Nature of the experiment: qHTS Assay for Activators of ClpP. Also: the source files actives as falling curves though it sought activators and does not explain the sign; nearly all actives have a fitted effect of over 65% in size. As to conditions: purified B. subtilis ClpP, FRET peptide cleavage, 20 min; series mostly up to 57.5 µM; activity change, negative = active: at the top concentration. The gist of the method: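 Buffer: 100 mM Tris/HCl pH8, 100 mM KCl, 0.05% low protease BSA, 2.5% glycerol, 0.01% Tween-20. ClpP 10 microg/mL final; 20 min RT; delta FRET normalized to ADEP and DMSO controls.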
Sequence of ATP-dependent Clp protease proteolytic subunit (Bacillus subtilis (strain 168)) (P80244 whole entry, looked up): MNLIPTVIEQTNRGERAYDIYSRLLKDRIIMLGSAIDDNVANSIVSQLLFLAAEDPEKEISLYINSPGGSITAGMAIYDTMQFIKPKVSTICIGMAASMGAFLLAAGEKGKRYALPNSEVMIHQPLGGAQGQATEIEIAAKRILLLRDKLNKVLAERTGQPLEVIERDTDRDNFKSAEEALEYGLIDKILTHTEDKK
For the compound `CCCc1nc2c3ccccc3ccn2c1Cc1ccccc1C(F)(F)F`, the “activity change, negative = active” value was 4.9%.
With `O=C1OC(c2ccc(Cl)cc2)=N/C1=C\c1cccnc1`, the Potency was 3.16 µM (active).
Take `Cc1ccccc1OCC(=O)N(Cc1cccc(F)c1)C1CCS(=O)(=O)C1` (stereo not given): the “activity change, negative = active” value is -1.22%.
Regarding `Cc1ccc(C)n1-c1nnc(N2CCC(C(=O)NCc3ccc(F)cc3)CC2)s1`, the “activity change, negative = active” value was 10.4%.
Still for that read-out and setting: the value for `CCc1nc2c(OCc3ccccc3)cccn2c1N(C)C(=O)c1ccco1` was 0.312%.
As for `Cc1ccc(CSc2nc3cccnc3n2Cc2ccc(C(=O)NC3CC3)cc2)cc1`, the “activity change, negative = active” value was -21.3%.
Same read-out and setting: the value for `O=C(NCc1cccnc1)Nc1ccccc1F` was -1.06%.
Regarding `Cc1ccc(C(=O)COc2cccc(NC(=O)c3ccco3)c2)cc1`, the Potency was 15.8 µM (active).
In the case of `Cn1c(NC(=O)c2ccccc2)nc2ccccc21`, the “activity change, negative = active” value is 0.103%.
The same measure, in the same setting: in the case of `C[C@@H]1CN([C@@H](C)CO)C(=O)c2cc(Br)cnc2O[C@H]1CN(C)Cc1ccc(-c2ccccc2)cc1` it was -0.688%.
On to `CC(=O)Nc1cc(-c2ccc(N3CCN(C)CC3)cc2)cn2c(-c3ccc(F)cc3)cnc12`, for which the “activity change, negative = active” value was -15%.
On the same count and under the same terms, the value for `O=C(OCc1ccccc1)N1CCC2CC1c1ccc(-c3ccc4c(c3)OCO4)cc12` (stereo not given) was -29.7%; that for `Cc1ccc(Cc2c(-c3ccc(C)cc3)nc3c4ccccc4ccn23)cc1` was -5.5%; that for `CCn1c2ccccc2c2cc(NC(=O)COC(=O)c3ccccc3Br)ccc21` was -3.15%.
For `COc1ccc(C(=O)Nc2nc(-c3ccc(S(=O)(=O)N4CCOCC4)cc3)cs2)cc1`, the “activity change, negative = active” value was -13%.
Same read-out and setting: in the case of `Cc1cc(NC(=O)CSCC(=O)NC(C)c2ccccc2)no1` (stereo not given) it was -3.37%.
Take `COC(=O)CSc1nc(C)c2ccc(OC)cc2n1`: the Potency is 25.1 µM (active).
On to `CCOc1ccc2[nH]c(=O)c(CN(CCCO)C(C)=O)cc2c1`, for which the Potency was 28.2 µM (active).
In the case of `COc1ccc(-c2cn3c(n2)sc2cc(C(=O)Nc4ccc(F)cc4)ccc23)cc1`, the “activity change, negative = active” value was -23.9%.
Still for that read-out and setting: in the case of `O=C(Nc1ccc(F)cc1)C(CCc1ccccc1)N1CCN(CC(=O)N2CCCC2)CC1` (stereo not given) it was 1.39%; in that of `COc1ccc(CC(=O)Nc2ccc(C(=O)NC(C)(C)C)cc2)cc1`, -3.23%; in that of `N#Cc1ccc[n+](CC(=O)c2ccc(F)cc2)c1`, 0.138%.
Take `CC(C)(C)C1CCC(NC(=O)c2cnn3c2NC(=C2CC2)C=C3C(F)F)CC1` (stereo not given): the “activity change, negative = active” value was -13.2%.
Still for that read-out and setting: the value for `NC(=O)c1c(Nc2nc3c(F)cccc3s2)sc2c1CCCC2` was -15.4%; that for `CCc1nc2c(OCCOc3ccc(F)cc3)cccn2c1N(C)C(=O)c1ccccc1F` was 0.272%; that for `CCOC(=O)CSc1nnc(CNC(=O)c2cccs2)n1-c1cc(OC)ccc1OC` was -0.328%.
`CCCNc1ncnc2c1c(-c1ccccc1)cn2-c1ccc(OCC)cc1`: the Potency was 25.1 µM (active).
Consider `Cc1cccc(C)c1-n1nnnc1C(CCc1ccccc1)N1CCN(C/C=C/c2ccccc2)CC1` (stereo not given), for which the “activity change, negative = active” value was 2.81%.
Consider `Cc1cc(=O)oc2cc(OCC3CC(c4ccccc4Cl)=NO3)ccc12` (stereo not given), for which the Potency is 28.2 µM (active).
Regarding `C[C@@H]1CN([C@H](C)CO)C(=O)CCCn2nncc2CO[C@@H]1CN(C)S(=O)(=O)c1cccc(C#N)c1`, the “activity change, negative = active” value is -4.62%.
Same read-out and setting: in the case of `CC(O)(c1cccc(F)c1)c1nc(-c2ccc3c(c2)OCO3)cs1` (stereo not given) it was -7.59%; in that of `COc1ccc(CNc2nc(-c3ccc(Cl)cc3)cc(C(F)(F)F)n2)cc1`, 4.07%.
Same read-out and setting: in the case of `CC(C)NC(=O)C1(C)CCCCCN1C(=O)c1ccc(-c2ccccc2)cc1` (stereo not given) it was -0.591%.
For `CCC(=O)N(CCc1ccccc1)Cc1cc2cc(C)ccc2[nH]c1=O`, the “activity change, negative = active” value is -24.2%.
As for `C=CCn1c(SCn2nnc3ccccc3c2=O)nnc1-c1ccc(Cl)cc1`, the “activity change, negative = active” value was -1.24%.
Turning to `O=C(CCC1CCCN(C(=O)c2ccc(F)c(F)c2)C1)N1CCN(c2ccccn2)CC1` (stereo not given), the Potency was 17.8 µM (active).
Turning to `O=C(Nc1cccc(-c2nnc(-c3ccccc3)o2)c1)C1CCCO1` (stereo not given), the “activity change, negative = active” value was -11.2%.
In the case of `O=C1c2cccc(OCC(=O)N3N=C(c4cccs4)CC3c3ccc(F)cc3)c2CCN1Cc1ccccc1` (stereo not given), the Potency is 15.8 µM (active).
As for `COc1cccc(CNC(=O)[C@@H]2CCCN2C(=O)[C@@H]2CCCN2C(=O)c2ccccc2)c1`, the “activity change, negative = active” value was -3.48%.
As to `COC(=O)c1ccc2nc(-c3ccc(F)cc3)c(Cc3ccc(C)cc3)n2c1`, the “activity change, negative = active” value is -16.6%.
The same measure, in the same setting: the value for `CCOc1ccc(CCN2C(=S)N([C@@H](CC(C)C)CN3CCC[C@@H]3CN3C(=S)NC[C@@H]3Cc3ccc(O)cc3)C[C@@H]2CC(C)C)cc1` was -1.86%; that for `NC(=O)C1CCN(C(=O)COc2ccc3c4c(c(=O)oc3c2)CCC4)CC1` was 4.67%; that for `COc1ccc(NC(=O)c2ccco2)cc1NC(=O)COc1ccc(C)c(C)c1` was -5.86%.
On the same count and under the same terms, the value for `C=CCOc1ccc(/C=C/C(=O)OCC(=O)NCC2CCCO2)cc1` (stereo not given) was 3.23%; that for `COc1ccccc1CNC(=O)c1cc(-c2cc(Cl)ccc2C)n[nH]1` was -0.552%; that for `N#Cc1ccc(C(C(=O)NCc2ccccc2)n2c(=O)c(-c3ccco3)nc3ccccc32)cc1` (stereo not given) was 3.44%.
Turning to `O=C(CSc1nc(Nc2ccc(F)c(F)c2)c2ccccc2n1)c1ccc(Cl)cc1`, the “activity change, negative = active” value was -4.76%.
The same measure, in the same setting: the value for `O=C(COc1coc(CN2CCN(c3ccccc3F)CC2)cc1=O)N1CCc2ccccc21` was -1.27%.
`COc1cccc2c(O)cc(=O)n(C)c12`: the Potency is 35.5 µM (active).
`O=C1NCC(Nc2ccccc2)C(=O)N1` (stereo not given): the Potency was 12.6 µM (active).

The record behind these values is PubChem BioAssay AID651965 (National Center for Advancing Translational Sciences (NCATS), 2013).
